# Values joined by “and” are separate entries in the source; they are usually repeats but may differ in a detail not shown here. Equal values may be shown once. Entries with a potency or affinity are not part of this list.
# Test system: Staphylococcus aureus
# Conditions: Concentration 32 ug.mL-1; ASSAY_TEST Inhibition of Bacterial Growth; detection method Absorption (OD600); MEDIA CAMHB; plate type 384well; NBS; CORNING #3640; time 18 hr
row,Compound,Inhibition [%]
1,CCCNC(=O)C(Cc1ccccc1C)NC(=O)c1ccc(C(F)(F)F)cc1 (stereo not given),28.42
2,[C-]#[N+]c1ccc(C(=O)NC(Cc2ccc(F)cc2)C(=O)NCCC)cc1 (stereo not given),26.08
3,[C-]#[N+]c1ccc(C(=O)NC(Cc2ccc(C(F)(F)F)cc2)C(=O)NCCC)cc1 (stereo not given),24.86
4,CCCNC(=O)C(Cc1ccc(F)cc1)NC(=O)c1ccccc1 (stereo not given),25.83
5,CCCNC(=O)C(Cc1ccccc1)NC(=O)c1ccc(F)cc1 (stereo not given),30.52
6,[C-]#[N+]c1ccc(C(=O)NC(CC=C)C(=O)NCCC)cc1 (stereo not given),14.2
7,[C-]#[N+]c1ccc(C(=O)NC(CC#C)C(=O)NCCC)cc1 (stereo not given),27.84
8,[C-]#[N+]c1ccc(C(=O)NC(Cc2ccccc2F)C(=O)NCCC)cc1 (stereo not given),22.89
9,CCCNC(=O)C(Cc1ccccc1)NC(=O)Cc1ccccc1 (stereo not given),29.57
10,[C-]#[N+]c1ccc(C(=O)NC(CC)C(=O)NCCC)cc1 (stereo not given),19.19

# Same assay, conditions: Concentration 32 ug.mL-1; ASSAY_TEST Inhibition of Bacterial Growth; detection method Absorption (OD600); MEDIA CAMHB; plate type 384well; NBS; CORNING #3640; time 18 hr, 32 ug/mL
row,Compound,Inhibition
1,O=C(NC(CCCc1ccccc1)C(=O)O)c1cccc2ccccc12 (stereo not given),21.08% and 19.14%
2,Cc1ccc(C(=O)NC(Cc2ccccc2C#N)C(=O)O)cc1 (stereo not given),24.12% and 21.1%
3,O=C(NC(Cc1ccc(Cl)nc1)C(=O)O)c1ccccc1 (stereo not given),22.85% and 23.42%
4,NC(Cc1ccccc1I)C(=O)O.O=C(O)C(F)(F)F (stereo not given),9.99% and 15.72%
5,C[C@H](NC(=O)c1ccccc1Cl)C(=O)O,13.46% and 14.36%
6,NC(=O)[C@@H]1CCCN1C(=O)c1ccccn1,30.13% and 31.7%
7,NC(Cc1ccc(F)cc1)C(=O)O.O=C(O)C(F)(F)F (stereo not given),15.79% and -3.39%
8,NC(=O)[C@H](Cc1ccccc1)NC(=O)c1c(F)c(F)c(F)c(F)c1F,22.06% and 27.14%
9,O=C(N[C@@H](Cc1ccccc1)C(=O)O)C1CCCCC1,12.87% and 13.13%
10,NC(Cc1cccc(F)c1)C(=O)O.O=C(O)C(F)(F)F (stereo not given),11.07% and 11.98%
11,COc1cc(C(=O)N[C@@H](CC(C)C)C(=O)O)ccc1O,20.35% and 19.19%
12,NC(Cc1ccccc1F)C(=O)O.O=C(O)C(F)(F)F (stereo not given),11.55% and 11.5%
13,NC(=O)[C@H](Cc1ccccc1)NC(=O)c1cccnc1,29.26% and 26.43%
14,CC(C)[C@H](NC(=O)c1cccc(C(F)(F)F)c1)C(=O)O,19.09% and 11.5%
15,NC(Cc1ccc(F)c(F)c1)C(=O)O.O=C(O)C(F)(F)F (stereo not given),14.42% and 15.4%
16,CC(C)C[C@H](NC(=O)c1cccnc1)C(N)=O,11.42% and -3.35%
17,Cc1ccc(C(=O)NC(Cc2cc(F)c(F)cc2F)C(=O)O)cc1 (stereo not given),24.46% and 19.13%
18,O=C(Cc1cccc(Br)c1)N[C@@H](Cc1ccccc1)C(=O)O,8.37% and -0.37%

# Test system: Escherichia coli
# Conditions: Concentration 32 ug.mL-1; ASSAY_TEST Inhibition of Bacterial Growth; detection method Absorption (OD600); MEDIA CAMHB; plate type 384well; NBS; CORNING #3640; time 18 hr
row,Compound,Inhibition [%]
1,CCCNC(=O)C(Cc1ccccc1C)NC(=O)c1ccc(C(F)(F)F)cc1 (stereo not given),15.38
2,[C-]#[N+]c1ccc(C(=O)NC(Cc2ccc(F)cc2)C(=O)NCCC)cc1 (stereo not given),15
3,[C-]#[N+]c1ccc(C(=O)NC(Cc2ccc(C(F)(F)F)cc2)C(=O)NCCC)cc1 (stereo not given),13.88
4,CCCNC(=O)C(Cc1ccc(F)cc1)NC(=O)c1ccccc1 (stereo not given),9.01
5,CCCNC(=O)C(Cc1ccccc1)NC(=O)c1ccc(F)cc1 (stereo not given),11.25
6,[C-]#[N+]c1ccc(C(=O)NC(CC=C)C(=O)NCCC)cc1 (stereo not given),6.66
7,[C-]#[N+]c1ccc(C(=O)NC(CC#C)C(=O)NCCC)cc1 (stereo not given),17.34
8,[C-]#[N+]c1ccc(C(=O)NC(Cc2ccccc2F)C(=O)NCCC)cc1 (stereo not given),11.79
9,CCCNC(=O)C(Cc1ccccc1)NC(=O)Cc1ccccc1 (stereo not given),14.02
10,[C-]#[N+]c1ccc(C(=O)NC(CC)C(=O)NCCC)cc1 (stereo not given),3.26

# Same assay, conditions: Concentration 32 ug.mL-1; ASSAY_TEST Inhibition of Bacterial Growth; detection method Absorption (OD600); MEDIA CAMHB; plate type 384well; NBS; CORNING #3640; time 18 hr, 32 ug/mL
row,Compound,Inhibition
1,Cc1ccc(C(=O)NC(Cc2ccccc2C#N)C(=O)O)cc1 (stereo not given),12.75% and 9.35%
2,O=C(NC(Cc1ccc(Cl)nc1)C(=O)O)c1ccccc1 (stereo not given),9.12% and 5.81%
3,NC(Cc1ccccc1I)C(=O)O.O=C(O)C(F)(F)F (stereo not given),13.12% and 15.99%
4,C[C@H](NC(=O)c1ccccc1Cl)C(=O)O,2.9% and -3.06%
5,NC(=O)[C@@H]1CCCN1C(=O)c1ccccn1,20.95% and 16.57%
6,NC(Cc1ccc(F)cc1)C(=O)O.O=C(O)C(F)(F)F (stereo not given),9.45% and 2%
7,NC(=O)[C@H](Cc1ccccc1)NC(=O)c1c(F)c(F)c(F)c(F)c1F,6.54% and 12.4%
8,O=C(N[C@@H](Cc1ccccc1)C(=O)O)C1CCCCC1,2.23% and -1.68%
9,NC(Cc1cccc(F)c1)C(=O)O.O=C(O)C(F)(F)F (stereo not given),9.03% and 16.34%
10,COc1cc(C(=O)N[C@@H](CC(C)C)C(=O)O)ccc1O,10.4% and 9.74%
11,NC(Cc1ccccc1F)C(=O)O.O=C(O)C(F)(F)F (stereo not given),17.44% and 15.69%
12,NC(=O)[C@H](Cc1ccccc1)NC(=O)c1cccnc1,20.31% and 18.99%
13,CC(C)[C@H](NC(=O)c1cccc(C(F)(F)F)c1)C(=O)O,0.57% and -0.75%
14,NC(Cc1ccc(F)c(F)c1)C(=O)O.O=C(O)C(F)(F)F (stereo not given),15.3% and 11.55%
15,CC(C)C[C@H](NC(=O)c1cccnc1)C(N)=O,-6.61% and -6.83%
16,Cc1ccc(C(=O)NC(Cc2cc(F)c(F)cc2F)C(=O)O)cc1 (stereo not given),4.35% and 11.7%
17,O=C(Cc1cccc(Br)c1)N[C@@H](Cc1ccccc1)C(=O)O,5.53% and 8.68%

# — ChEMBL document CHEMBL4513142, “CO-ADD screening of Indiana University - Purdue University Indianapolis (USA) compounds”
